AI-2 QS mod: modulates the Vibrio harveyi AI-2 quorum sensing system; activity change, % at 7.5 µM; hit rate 0.4% among 300,000; AID 2094; Vibrio harveyi JMH597 AI-2 luminescence/OD600 ratio, 9 h; active compounds read low; strain lacks LuxN and CqsS sensors; 0 = neutral-control median; in the data active means activity change below about -75%, passing the limit was not always enough;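 further: luminescence divided by OD600 gain over 9 h not by final OD600 alone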
AHR activator: human AHR activation. AHR-responsive luciferase reporter cells, luminescence. hit rate 2.5% among 320,000. activation, % at 5 µM. P35869; in the data active means activation above about 47%;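 further: 0% = vehicle wells and 100% = reference agonist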
Target sequence (P35869 whole entry, looked up): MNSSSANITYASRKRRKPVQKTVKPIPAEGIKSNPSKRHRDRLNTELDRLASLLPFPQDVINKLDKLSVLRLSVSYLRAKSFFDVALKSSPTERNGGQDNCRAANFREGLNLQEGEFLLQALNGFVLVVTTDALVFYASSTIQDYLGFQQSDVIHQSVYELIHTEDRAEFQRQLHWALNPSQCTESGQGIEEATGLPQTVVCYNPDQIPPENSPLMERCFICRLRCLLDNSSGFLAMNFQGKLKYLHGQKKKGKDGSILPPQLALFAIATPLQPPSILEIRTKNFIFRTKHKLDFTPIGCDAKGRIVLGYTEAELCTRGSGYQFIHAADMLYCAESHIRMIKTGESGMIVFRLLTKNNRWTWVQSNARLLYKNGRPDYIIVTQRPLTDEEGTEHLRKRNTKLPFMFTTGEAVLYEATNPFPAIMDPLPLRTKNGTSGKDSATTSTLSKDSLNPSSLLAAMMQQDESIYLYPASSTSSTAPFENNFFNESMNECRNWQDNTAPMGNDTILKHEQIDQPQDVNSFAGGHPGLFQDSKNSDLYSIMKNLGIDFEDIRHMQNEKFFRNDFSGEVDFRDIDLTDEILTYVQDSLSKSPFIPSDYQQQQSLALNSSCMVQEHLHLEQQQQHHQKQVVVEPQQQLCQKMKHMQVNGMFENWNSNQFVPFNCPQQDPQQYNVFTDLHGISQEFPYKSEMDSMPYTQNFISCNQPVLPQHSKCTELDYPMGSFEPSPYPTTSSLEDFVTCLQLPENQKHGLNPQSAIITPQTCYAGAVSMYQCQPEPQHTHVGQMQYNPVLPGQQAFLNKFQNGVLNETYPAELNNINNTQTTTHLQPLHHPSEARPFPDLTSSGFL
H9c2 protect: myocardial damage modulation in H9c2 cells. H9c2 cardiomyocytes, H2O2 injury protection, ATPLite, 2 h. protection from H2O2 cell death, % at 20 µM. hit rate 0.63% among 360,000;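 active means compounds giving at least 50% protection of heart cells from peroxide-induced death in the single-dose screen, raw or plate-pattern-corrected value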;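 further: 0% = DMSO wells with peroxide and 100% = DMSO wells without peroxide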
NTR1 agonist: agonists of human neurotensin receptor NTR1; hit rate 0.17% among 330,000; AID 493036; NTR1-U2OS beta-arrestin-GFP spot imaging, agonist mode; P30989; activation, % at 20 µM;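 active means activation at or above 40% of the spot to cytoplasm intensity ratio, with at least 20 cells analyzed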;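 further: 0% = DMSO without peptide and 100% = 100 nM NTR1 peptide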
NR3A LBD binder: NR3A (human) ligand-binding domain modulation; Tm shift relative to glycine control, % at 25 µM; NR3A LBD differential scanning fluorimetry, Tm shift; 0% = protein alone, 100% = glycine-bound protein; AID 1259313; hit rate 2.5% among 340,000;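 active means melting temperature shift of at least 10% of the positive control shift, at one fixed dose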
SUMO Mot1 rescue: inhibitors of SUMOylation pathway: yeast Mot1-301 growth rescue; hit rate 1% among 320,000; growth rescue, % at 18.8 µM; S. cerevisiae Mot1-301 growth rescue, ATP luminescence, 38.5C; percent above DMSO median, 100 means doubled; AID 2716;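 active means every valid replicate shows activation above 250% relative to neutral control wells; inactive means the rest, any valid replicate at or below 250%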;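 further: OY570 slx delta 5 strain wells were the positive control but not used for scaling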
* hit, by the source's call; . = not tested or not shown. An excerpt weighted towards active compounds, which were near 6.2% of everything screened.

SMILES | AI-2 QS mod | AHR activator | H9c2 protect | NTR1 agonist | NR3A LBD binder | SUMO Mot1 rescue
Cc1cc(C(=O)COC(=O)CNC(=O)c2ccco2)c(C)n1Cc1ccco1 | -2 | -4 | -4 | 0 | 1 | 11
CCCn1c(C(O)c2ccc(OC)c(OC)c2)nc2ccccc21 (stereo unspecified) | 4 | 1 | -13 | 0 | -2 | 14
Cc1ccc(Nc2nc(-c3sc(NC(=O)c4ccco4)nc3C)cs2)cc1 | 52 | 58* | 12 | 6 | 1 | -2
COc1ccc(OC)c(NC(=O)c2ccc(-c3cccs3)cc2)c1 | 10 | 76* | 6 | 1 | -30 | -1
O=C(O)c1cc2nc3c(c(C(F)(F)F)n2n1)CCc1ccccc1-3 | 8 | 4 | 0 | 0 | 11* | 3
O=C(C[n+]1cccc2ccccc21)c1ccc(Br)cc1 | 14 | 65* | -2 | -2 | 0 | -3
COc1ccc2c(C)cc(SCC(=O)c3ccc4c(c3)OCO4)nc2c1 | 3 | 65* | -3 | 8 | -6 | -2
Cc1cc2[nH]c(=O)c3ccccc3n2n1 | 16 | 4 | 77* | -1 | -1 | -11
CCCC(=O)Nc1cc(C)c2c(=O)oc3ccccc3c2n1 | 6 | 53* | 104* | 15 | 0 | 8
CCCNC(=O)C1(C)CCN(C(=O)c2ccc3sccc3c2)C1 (stereo unspecified) | . | . | -1 | . | . | .
O=C(OCc1ccccc1F)c1cc(S(=O)(=O)N2CCCCC2)ccc1N1CCOCC1 | . | . | -12 | . | . | .
Cc1cc(C)c(O)c(-c2cc(C(=O)Nc3ccc(S(=O)(=O)N4CCOCC4)cc3)[nH]n2)c1 | 3 | -2 | -15 | 26 | 23* | -2
Cc1ccc(N(CC(=O)O)S(C)(=O)=O)cc1Cl | 12 | 1 | 16 | -2 | 12* | -18
CC(=O)c1cccc(N(C(=O)c2ccco2)C(C(=O)NC2CCCC2)c2ccccc2F)c1 (stereo unspecified) | -3 | -2 | 6 | 2 | -1 | 0
CCOC(=O)C1C2C=CC3(CN(C4CCCC4)C(=O)C13)O2 (stereo unspecified) | 5 | 2 | 5 | -2 | 0 | 118
Cc1nc(C(=O)Nc2ccccc2)sc1C(=O)Nc1ccccc1 | 9 | 2 | -3 | -1 | 6 | -9
COc1ccc(S(N)(=O)=O)cc1C(=O)OCC(=O)N1c2ccccc2NC(=O)C1(C)C | . | 2 | 6 | -1 | 6 | -12
NC(COCc1ccccc1)c1csc(Nc2ccccn2)n1 (stereo unspecified) | . | . | 0 | . | . | .
COc1ccc(C(CC(=O)N2CCN(c3ccccc3)CC2)c2c(OC)cc(OC)c3ccc(=O)oc23)cc1 (stereo unspecified) | 18 | 5 | 51* | -5 | 1 | -13
CCCCN1CC(COCc2ccccc2)Oc2cccc(Oc3ccc(OC)cc3)c2S1(=O)=O (stereo unspecified) | . | . | -15 | . | -2 | .
COc1cc(OC)c(Nc2cc(C)nc3nc(C)nn23)cc1Cl | 23 | 5 | -7 | 3 | 1 | 2
Cc1ccc(-c2ccc([C@H]3[C@H]4C=CC[C@@H](C)[C@@H]4C(=O)N3Cc3ccccc3)c(F)c2)cc1 | 26 | 0 | -13 | 6 | 13* | 16
O=[N+]([O-])c1cccc(/C=C/c2nc(C=Nc3ccccc3)c(O)o2)c1 | 17 | 0 | -10 | 20 | 11* | 10
COc1ccc(-c2ccc(/C=C(\NC(=O)c3ccccc3)C(=O)N3CCOCC3)o2)cc1 | 23 | 77* | 40 | 0 | -2 | 17
COc1ccc(N(CC(=O)N/N=C(\C)c2ccc(OC)c(OC)c2)S(=O)(=O)c2ccccc2)cc1 | 10 | 5 | 1 | -1 | 4 | 7
SMILES | AI-2 QS mod | AHR activator | H9c2 protect | NTR1 agonist | NR3A LBD binder | SUMO Mot1 rescue
O=C(CSc1nnc(-c2ccc(O)cc2)o1)Nc1cccc(O)c1 | 25 | -3 | -1 | 8 | 18* | 36
O=C(OCC(=O)N1CCN(C(=O)c2ccco2)CC1)c1cc(-c2ccco2)nc2ccccc12 | 18 | 8 | 49* | 2 | -1 | 4
C[C@H](CO)N1C[C@H](C)[C@@H](CN(C)Cc2ccncc2)OCc2cnnn2CCCC1=O | . | . | -4 | . | . | .
CCOc1c(OC(C)=O)ccc(/C=C2\N=C(SCC)SC2=O)c1[N+](=O)[O-] | 16 | 16 | -34 | -1 | 14* | -2
CCOC(=O)/C=C/[C@H]1CCc2cccc(Cl)c2O1 | . | 4 | -14 | -1 | 15* | -5
CC(=O)c1ccc(N=Nc2c(C)[nH]n(-c3ccccc3)c2=O)cc1 | 10 | 54* | 24 | 1 | -2 | 14
Cc1ccc(S(=O)(=O)Nc2cc(C)c(O)c(Sc3n[nH]c(C)n3)c2)cc1 | 14 | -1 | 0 | 1 | 0 | -19
COc1cccc(/C=N/Nc2nc3ccccc3[nH]2)c1O | -1 | 60* | 13 | 4 | -11 | -19
C[C@H](CO)N1C[C@H](C)[C@@H](CN(C)S(=O)(=O)c2ccc(F)cc2)Oc2c(NC(=O)CCC(F)(F)F)cccc2C1=O | . | -1 | 8 | -2 | 1 | 122
CCN(CC)c1ccc(/C=N/NC(=O)CNC(=O)c2ccccn2)cc1 | 9 | 60* | 0 | 0 | -1 | -3
O=C(NCc1ccc(F)cc1)C1CCN(S(=O)(=O)c2cccnc2)CC1 | -28 | -1 | -4 | 0 | -1 | -22
Cc1ccc(NC(=O)NCc2nc3ccccc3n2C)cc1 | 7 | 5 | -1 | 0 | 1 | -10
O=C(NCc1cccs1)c1cccc(Nc2nc3ccc(Br)cc3[nH]2)c1 | 11 | 6 | -7 | 18 | 11* | 77
COc1ccc(-c2csc(NC(=O)CS(=O)(=O)c3ccccc3)n2)cc1 | 22 | 5 | 2 | 6 | . | 31
COc1ccc(-c2csc(Nc3cccc(C)n3)n2)cc1C | 19 | . | -16 | . | 4 | 0
C[C@H](CO)N1C[C@H](C)[C@@H](CN(C)S(=O)(=O)c2ccccc2C#N)OCc2cn(nn2)CCCC1=O | . | . | -8 | . | . | .
CCc1nc(N2CCN(C(=O)c3ccco3)CC2)c2oc3ccccc3c2n1 | 15 | 11 | 51* | . | -1 | 442
COc1ccc2nc(N/C(N)=N/C(=S)Nc3cccc(C)c3)nc(C)c2c1 | 29 | 11 | 8 | 1 | 4 | .
Cc1ccc(NC(=O)C2Oc3ccccc3OC2C)cc1 (stereo unspecified) | -6 | 51* | -6 | 1 | 0 | 1
COC(=O)c1ccc(OCC(O)CNCC(c2ccc(OC)cc2)N(C)C)c(OC)c1 (stereo unspecified) | 17 | -1 | -1 | 0 | 0 | 6
Cc1ccc(F)cc1CNC(=O)C1CCC(=O)N(CCCN2CCCC2=O)C1 (stereo unspecified) | 24 | -2 | 0 | 0 | 13* | -3
Cc1nn(-c2ccccc2)c(N2CCCC2)c1/C=N/NC(=O)c1cccc(S(=O)(=O)Nc2ccc(Cl)cc2)c1 | 41 | 6 | -8 | 9 | 13* | .
CC(=O)N(CCc1cccc(C)c1)Cc1cc2cc(C)ccc2[nH]c1=O | 9 | 49* | -4 | 2 | -2 | 1
COC(=O)c1ccc(COC(=O)Cc2n[nH]c(=O)c3ccccc23)cc1 | 6 | 1 | 39 | 0 | 2 | -6
